# Values of other authors, collected in PubChem BioAssay AID977608.
# The campaign covered roughly 4,300 compounds. About 4,300 (100%) were called active. Cut-off not given; nearly all actives show IC50 up to about 1400 µM. The set was probably picked from earlier hits. The list shows a part of the results. Where a SMILES comes first, the peptide text is derived from it. Square brackets hold non-standard residues; d marks the D form. Peptide text beside a SMILES is read from it. [ ]: non-standard residue; d: D form. Orn(CH(NH2)2) = NC(N)NCCC[C@H](N)C(=O)O
# Assay: protein-ligand inhibition affinities from structures – PDB-derived complexes (AID 977608)
smiles,measurement,setting,value
Cn1c(=O)c(C(=O)NCC(=O)O)c(O)c2ccccc21,IC50,"literature IC50, protein: EGL NINE HOMOLOG 1, PDB entry 4bqw",0.033 µM (active)
CO[C@H]1CN(c2nc(-c3ncnn3C)c(C(=O)O)s2)CC[C@H]1NC(=O)c1[nH]c(C)c(Cl)c1Br,IC50,"literature IC50, protein: DNA GYRASE SUBUNIT B, PDB entry 4bae",0.003 µM (active)
Nc1ccc(CC(=O)OCCc2ccccc2)c(C=O)c1,IC50,"literature IC50, protein: RHOMBOID PROTEASE GLPG, PDB entry 3zeb",0.74 µM (active)
Cc1ccc(S(=O)(=O)Nc2ccc(Oc3ccccc3)cc2C(=O)O)cc1,IC50,"literature IC50, protein: Genome polyprotein, PDB entry 4j08",0.22 µM (active)
Cc1ccc(S(=O)(=O)Nc2cc(Oc3ccccc3)ccc2C(=O)O)cc1,IC50,"literature IC50, protein: Genome polyprotein, PDB entry 4j0a",0.16 µM (active)
N=C[C@@H]1CCCN1C(=O)CNC12C[C@@H]3C[C@@H](CC(O)(C3)C1)C2,IC50,"literature IC50, protein: Dipeptidyl peptidase 4, PDB entry 3w2t",0.0292 µM (active)
O=C(O)c1sc(-c2ccccc2)cc1N1C(=O)CC[C@@H]1C1CCCCC1,IC50,"literature IC50, protein: NS5B, PDB entry 4tn2",0.12 µM (active)
Cc1[nH]ncc1-c1ccccc1Cl,IC50,"literature IC50, protein: Adenylate cyclase type 10 hsolAC, PDB entry 4oyo",300 µM (active)
Cc1[nH]ncc1-c1ccc(F)cc1,IC50,"literature IC50, protein: Adenylate cyclase type 10 hsolAC, PDB entry 4oz2",1000 µM (active)
O=c1c2ccccc2oc2c(Cc3ccc(O)cc3)[nH]c(-c3cccs3)c12,IC50,"literature IC50, protein: cGMP-specific 3',5'-cyclic Phosphodiesterase-5 (PDE5), PDB entry 4md6",0.017 µM (active)
Cc1cc2c(cc1C)N1[C@@](C)(N)CC(c3ccccc3)[C@]13C(=O)NC(=O)N[C@H]3N2C[C@H](O)[C@H](O)[C@H](O)CO[P+](O)(O)O[P+](O)(O)OC[C@H]1O[C@@H](n2cnc3c(N)ncnc32)[C@H](O)[C@@H]1O (some centres not stated),IC50,"literature IC50, protein: LYSINE-SPECIFIC HISTONE DEMETHYLASE 1A, PDB entry 4uvb",3.26 µM (active)
Cc1cc2c(cc1C)N([C@@](N)(CCc1ccccc1)c1ccccc1)C1C(=O)NC(=O)N=C1N2C[C@H](O)[C@H](O)[C@H](O)CO[P+](O)(O)O[P+](O)(O)OC[C@H]1O[C@@H](n2cnc3c(N)ncnc32)[C@H](O)[C@@H]1O (some centres not stated),IC50,"literature IC50, protein: LYSINE-SPECIFIC HISTONE DEMETHYLASE 1A, PDB entry 4uvc",0.131 µM (active)
CC(=N)C[C@@H](c1ccccc1)[C@]12Nc3cc(C)c(C)cc3N(C[C@H](O)[C@H](O)[C@H](O)CO[P+](O)(O)O[P+](O)(O)OC[C@H]3O[C@@H](n4cnc5c(N)ncnc54)[C@H](O)[C@@H]3O)[C@@H]1NC(=O)NC2=O,IC50,"literature IC50, protein: LYSINE-SPECIFIC HISTONE DEMETHYLASE 1A, PDB entry 4uva",1.78 µM (active)
CCC(=N)C[C@@H](c1ccccc1)[C@]12Nc3cc(C)c(C)cc3N(C[C@H](O)[C@H](O)[C@H](O)CO[P+](O)(O)O[P+](O)(O)OC[C@H]3O[C@@H](n4cnc5c(N)ncnc54)[C@H](O)[C@@H]3O)[C@@H]1NC(=O)NC2=O,IC50,"literature IC50, protein: LYSINE-SPECIFIC HISTONE DEMETHYLASE 1A, PDB entry 4uv9",0.975 µM (active)
Cc1cc2c(cc1C)N(C[C@H](O)[C@H](O)[C@H](O)CO[P+](O)(O)O[P+](O)(O)OC[C@H]1O[C@@H](n3cnc4c(N)ncnc43)[C@H](O)[C@@H]1O)[C@@H]1NC(=O)NC(=O)[C@@]1([C@@H](CC(=N)Cc1ccccc1)c1ccccc1)N2,IC50,"literature IC50, protein: LYSINE-SPECIFIC HISTONE DEMETHYLASE 1A, PDB entry 4uv8",0.335 µM (active)
O=C(O)c1nc(-c2ccc3cccc(N=Nc4nc5ccccc5s4)c3c2)sc1CCCCc1ccccc1,IC50,"literature IC50, protein: BCL-2-LIKE PROTEIN 1, PDB entry 3zlo",0.0015 µM (active)
C#CC[C@H](NC(=O)[C@@H](NC(=O)[C@H](CC(C)C)NC(=O)[C@@H](NC(=O)CNC(=O)[C@@H](NC(=O)CNC(=O)[C@H](C)NC(=O)[C@@H](CCC)NC(=O)[C@](C)(N)c1ccccc1)[C@@H](C)CC)[C@@H](C)CC)[C@@H](C)O)C(=O)O,IC50,"literature IC50, protein: HLA class I histocompatibility antigen, A-2 alpha chain HLA-A 0201, PDB entry 4wj5",0.51 µM (active)
CC[C@H](C)[C@H](NC(=O)[C@H](C)NC(=O)[C@H](CC(N)=O)NC(=O)[C@@H]1CCCN1C(=O)[C@@H](N)CC(C)C)C(=O)NCC(=O)N[C@@H](CCCNC(N)N)C(=O)O (H-LPNAIG[Orn(CH(NH2)2)]-OH),IC50,"literature IC50, protein: Low-density lipoprotein receptor-related protein 6, PDB entry 3sov",61 µM (active)
NCCCC[C@H](N)C(=O)N[C@@H](CCCNC(N)N)C(=O)N1CCC[C@H]1C(=O)N1CCC[C@H]1C(=O)N1CCC[C@H]1C(=O)N1CCC[C@H]1C(=O)N1CCC[C@H]1C(=O)N1CCC[C@H]1C(=O)NCC(=O)O (H-K[Orn(CH(NH2)2)]PPPPPPG-OH),IC50,"literature IC50, protein: cortactin isoform a, PDB entry 2d1x",7.9 µM (active)
CC[C@H](C)[C@H](NC(=O)[C@@H](NC(=O)[C@@H](NC(=O)[C@H](CCCNC(N)N)NC(=O)[C@H](CCCCN)NC(=O)[C@H](CO)NC(=O)[C@H](CCCNC(N)N)NC(=O)CNC(=O)[C@@H](NC(=O)[C@H](CCC(N)=O)NC(=O)CNC(=O)[C@H](CC(C)C)NC(=O)[C@H](CCCCN)NC(=O)[C@@H]1CCCN1C(=O)[C@@H]1CCCN1C(=O)[C@H](CCCNC(N)N)NC(=O)[C@@H](N)CCCCN)[C@@H](C)CC)C(C)C)C(C)C)C(=O)O (H-K[Orn(CH(NH2)2)]PPKLGQIG[Orn(CH(NH2)2)]SK[Orn(CH(NH2)2)]VVI-OH),IC50,"literature IC50, protein: Calcium/calmodulin dependent protein kinase II, PDB entry 3kl8",0.12 µM (active)
CC[C@H](C)[C@H](NC(=O)[C@H](CO[P+](O)(O)O)NC(=O)[C@H](C)NC(=O)[C@H](CCC(N)=O)NC(=O)[C@@H](N)CCCNC(N)N)C(=O)N[C@@H](CCC(=O)O)C(=O)N[C@@H](CC(C)C)C(=O)N1CCC[C@H]1C(=O)N[C@@H](CO)C(=O)N[C@@H](CCSC)C(=O)O,IC50,"literature IC50, protein: HLA class I histocompatibility antigen, PDB entry 3bh8",0.0112 µM (active)
CC[C@H](C)[C@H](NC(=O)[C@H](CCCNC(N)N)NC(=O)CNC(=O)[C@@H](NC(=O)[C@@H](NC(=O)[C@@H](NC(=O)[C@@H](NC(=O)[C@H](CO)NC(=O)CNC(=O)CN)C(C)C)C(C)C)[C@@H](C)CC)C(C)C)C(=O)N[C@H](C(=O)N[C@@H](CC(C)C)C(=O)N[C@@H](CO)C(=O)O)[C@@H](C)CC (HELM PEPTIDE1{G.G.S.V.V.I.V.G.[NC(N)NCCC[C@H](N[*:1])C(=O)[*:2]].I.I.L.S}$$$$V2.0),IC50,"literature IC50, protein: Genome polyprotein (D1194V mutation), PDB entry 4i32",0.058 µM (active)
same,IC50,"literature IC50, protein: Genome polyprotein (R1181K mutation), PDB entry 4i33",0.0047 µM (active)
same,IC50,"literature IC50, protein: Genome polyprotein, PDB entry 4i31",0.00048 µM (active)
CCCNc1nc(N)c(C(=O)c2ccc(Cl)s2)s1,IC50,"literature IC50, protein: Cyclin-dependent kinase 2, PDB entry 3s00",12 µM (active)
Nc1nc(NC2C=C2)cc(-c2cccc(Cl)c2Cl)n1,IC50,"literature IC50, protein: 7,8-dihydro-8-oxoguanine triphosphatase, human MTH1 protein, PDB entry 4n1u",0.005 µM (active)
CNc1cc(-c2cccc(Cl)c2Cl)nc(N)n1,IC50,"literature IC50, protein: 7,8-dihydro-8-oxoguanine triphosphatase, human MTH1 protein, PDB entry 4n1t",0.0008 µM (active)
